# HSD17B inh: inhibitors of human HSD17B10 dehydrogenase; AID 893; 75,000 compounds, 7.6% hits; Q99714; Potency, µM (doses to about 57.1 µM), for inactives: top-dose activity change, negative = inhibition, hits mostly inhibitors; recombinant HSD17B10, NADH fluorescence kinetic;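 further: the protocol describes HADH2 (HSD17B10) and not the HSD17B4 of the title; nearly all actives have a fitted effect of over 70% in size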
#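 Enzyme plus compound, 15 min room temperature; substrate mix added (NAD+ 1 mM, beta-hydroxybutyryl-CoA 90 uM final); plates read kinetically for NADH fluorescence. HADH2 was His-tagged, E. coli-derived, 20 nM.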
# HADH2 inhib: blocks human hydroxyacyl-CoA dehydrogenase type II; 73,000 compounds, 3.4% hits; recombinant HADH2, NADH fluorescence, beta-hydroxybutyryl-CoA; Q99714; AID 886; Potency, µM (doses to about 57.1 µM), without a hit: top-dose activity change, negative = inhibition, usual class: inhibitors; further: nearly all actives have a fitted effect of over 60% in size
# Target sequence (Q99714 whole entry, looked up, one chain of several): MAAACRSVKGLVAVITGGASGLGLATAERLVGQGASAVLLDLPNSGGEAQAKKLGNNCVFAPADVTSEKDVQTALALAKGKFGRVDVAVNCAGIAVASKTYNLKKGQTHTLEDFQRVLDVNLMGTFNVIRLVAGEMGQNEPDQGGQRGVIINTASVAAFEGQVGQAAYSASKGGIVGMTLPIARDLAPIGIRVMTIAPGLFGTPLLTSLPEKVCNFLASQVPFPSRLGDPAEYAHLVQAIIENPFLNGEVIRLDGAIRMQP
#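 Buffer 100 mM Tris-HCl pH 9.0/0.01% Tween-20; HADH2 20 nM; NAD+ 1 mM; beta-hydroxybutyryl-CoA 90 uM (all final). 15 min cpd preincubation, RT.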
# PK Bst: pyruvate kinase (B. stearothermophilus) modulation; purified pyruvate kinase, luminescence ATP production; ribose 5-phosphate activator present at AC10; Potency, µM; 51,000 compounds, 1.2% hits; in the data active means potency below about 11 µM; inconclusive means mostly about 12 µM to 25 µM;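 the screen sought inhibitors and activators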;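 further: scaled between full activation by ribose 5 phosphate and full inhibition by luteolin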
# ALOX15 inhib: blocks human 15-lipoxygenase activity | P16050 | purified 15hLO-1, xylenol orange hydroperoxide absorbance | Potency, µM (titrated, usually from 57.1 µM), for the others: at the top dose activity change, negative = inhibition, most hits filed as inhibitors | 74,000 compounds, 1.4% hits | AID 887; further: nearly all actives have a fitted effect of over 55% in size
#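 Compounds were preincubated 15 min at room temperature with 40 nM purified human enzyme (25 mM Hepes pH 7.5, 0.01% Triton X-100); 50 uM arachidonic acid reacted 6 min. Fe-xylenol orange detection, 30 min, absorbance ratio 573/405 nm.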
# Luciferase inh: inhibitors of firefly luciferase; P08659; purified firefly luciferase, luminescence, 8 min; Potency, µM (top dose mostly 57.1 µM), for inactives: at the top dose activity change, negative = inhibition, actives largely listed as inhibitors; 72,000 compounds, 2.2% hits; further: nearly all actives have a fitted effect of over 40% in size
#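 Inhibition of light generation by firefly luciferase from ATP and luciferin was profiled with concentration-response curves per sample, ATP held at 10 uM within the enzyme's linear range. Plates were read by luminescence after an 8-minute ambient incubation.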
# ERK AVP block: blocks ERK signaling stimulated by vasopressin | 72,000 compounds, 0.99% hits | HEK293-V1b, vasopressin-stimulated pERK AlphaScreen | Potency, µM (series often up to 57.5 µM), for inactives: at the top dose activity, negative = inhibition, hits mostly inhibitors | AID 995; further: nearly all actives have a fitted effect of over 55% in size
#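 qHTS, compounds titrated on V1b-expressing HEK293 cells. Preincubation 30 min at 37C, vasopressin 25 nM for 5 min, lysis 10 min, bead incubation 5 hr at room temperature.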
# Starred values were filed as active, the others as inactive; i = inactive; ? = inconclusive; / = not tested or not shown; [ ] = dose if it differs, or a comment. A selection: hits, their analogues and other compounds. The true share with any hit is near 11%. Unless noted, the call rests on the fitted dose curve; in most records, active means well fitted curve in the direction sought with a large enough effect; inconclusive means small, poorly fitted or top-dose-only effect, or another doubt; inactive means no such curve, though single readings can be large; an effect the other way counts as inactive or inconclusive. Unless noted, on the % scale 0 is the no-effect control and ±100 the full control effect; potency means the concentration at half of the fitted maximal effect.
SMILES,HSD17B inh,HADH2 inhib,PK Bst,ALOX15 inhib,Luciferase inh,ERK AVP block
CCN(CC)CCNc1nc2ccccc2n1C,-7%,-11%,>57,-7%,-1%,-4%
CN1CCN(c2ncc3nc(CCc4ccccc4)c(=O)n(CCC#N)c3n2)CC1,?,18%,/,3%,0%[11.4 µM],0%
C[N+](C)(C)CCN(Cc1cccs1)c1ccccn1,-15%[11.4 µM],-9%[11.4 µM],/,-12%[11.4 µM],4%[11.4 µM],-3%[11.5 µM]
Cc1ccc([C@@]2(C)CC/C(=N/N=C3\CC[C@](C)(c4ccc(C)c(C)c4)c4cc(C)c(C)cc43)c3cc(C)c(C)cc32)cc1C,-2%[11.4 µM],7%[11.4 µM],/,11%[11.4 µM],2%[11.4 µM],4%[11.5 µM]
[O-][n+]1c(CN2CCCCC2)nc2cccc3c2c1-c1ccccc1-3,-5%[11.4 µM],15%[11.4 µM],/,-27%[11.4 µM],3%[11.4 µM],20%[11.5 µM]
O=C(Nc1ccccc1O)c1ccc(Cl)cc1,3%,0%,/,-12%,16µM*,17%
CCCn1c(C)nc2c(NCCO)nc(C)nc21,-5%,4%,/,-29%,/,-6%
Cc1cc(C(=O)OCC(=O)N2CCOCC2)c2ccccc2n1,-14%,-8%,>57,7%,4%,7%
Cc1cc(C(=O)CN2C(=O)c3ccccc3C2=O)c(C)n1Cc1cccs1,3%,6%,11*,1%,7.9µM*,-2%
CNCC(O)c1cccc(O)c1 (stereo not given),8%,/,/,6%,/,1%
Brc1ccc(C2Nc3cccc4cccc(c34)N2)o1,32µM*,?,/,10µM*,-17%,?
COc1ccc(CNc2nc(-c3ccc(C(=O)N(C)C)cc3)nc3ccccc23)c(OC)c1,32µM*,?,/,?,-2%[2.29 µM],0%
CCCCN1c2ccccc2N(CCCO)c2cc(C)nnc21,-8%,2%,/,10%,16µM*,?
Nc1c(S(=O)(=O)c2cccs2)c2nc3ccccc3nc2n1Cc1cccs1,16µM*,258%,>57,?,-1%,-5%
C1=C(c2ccc(-c3ccccc3)cc2)Nc2ncnn2C1c1ccco1 (stereo not given),25µM*,91%,/,-19%,-20%,-26%
OC(Cc1ccccc1)(Cc1ccccc1)c1ccccc1,6%[11.4 µM],-1%[11.4 µM],/,-7%[11.4 µM],1%[11.4 µM],23%[11.5 µM]
CCN1CCN(Cc2c(O)ccc3c(=O)c(-c4ccccc4OC)coc23)CC1,32µM*,?,>57,-12%,0%,8%
COC(=O)[C@@H]1CCCN1C(=O)[C@@H](C)CO,-1%[11.4 µM],0%[11.4 µM],/,5%[11.4 µM],0%[11.4 µM],0%[11.5 µM]
O=C(CN1C(=O)c2ccccc2C1=O)[C@@H](O)CN1C(=O)c2ccccc2C1=O,3%[11.4 µM],-3%[11.4 µM],/,1%[11.4 µM],4%[11.4 µM],-9%[11.5 µM]
CCOC(=O)CCN1C(=O)[C@H]2[C@H]3[C@H](O)[C@H](O)C/C(=N/NC(=O)OCc4ccc(OC)cc4)[C@H]3CC[C@@H]2C1=O,-1%[11.4 µM],4%[11.4 µM],/,4%[11.4 µM],-2%[11.4 µM],-16%[11.5 µM]
CSc1ccc(-c2c(C#N)c(N)nc3c2CCCC3)cc1,-17%,10%,>57,-8%,-20%,4%
COc1ccc(-c2nnc(N(C)C(=O)c3cccnc3)s2)cc1,54%,4%,/,-3%,6.3µM*,1%
CCN(CC)C(=S)SSC(=S)N(CC)CC,?,0.16µM*,/,?,-19%[25.5 µM],-10%
COc1ccc2[nH]c(=O)c(CN(C)C(=O)c3ccncc3)cc2c1,32µM*,-11%,>57,12%,2%,-12%
N#CC1=C(N)SC(N)=C(C#N)C1c1ccnc2ccccc12,25µM*,0.79µM*,>57,4µM*,-9%,-32%
CCc1ccc(C2CC(c3ccccc3)n3ncnc3N2)cc1 (stereo not given),-1%,-21%,/,44%,-1%,32µM*
NCCO,3%,2%,/,-8%,/,4%
COc1ccc(CNc2cc(-c3ccccc3OC)ncn2)c(OC)c1,?,?,/,25µM*,-1%[2.29 µM],?
COc1cccc(-c2cc(C(F)(F)F)nc(N3CCC(C)CC3)n2)c1,?,-8%,>57,-7%,2%,27%

# Source: PubChem (National Center for Advancing Translational Sciences (NCATS))
